Laboratory results reported in PubChem BioAssay AID1159580 (chemical genetic matrix, 2015).
Screen size: about 5,500 compounds; about 2,000 (36%) were called active. About 18% were inconclusive and are not listed. Rule as the data show it: active = normalized growth mostly below about 0.91 (no sharp cut-off); inconclusive = no clear call, values can overlap the other calls; inactive = mostly above about 0.92. This is one part of the list.

Experiment: chemical genetic growth profiling, strain panel (AID 1159580);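 also: tested at 20 µM; growth read once vehicle control cultures reached saturation at 30 °C; 1 = growth at the plate median or of vehicle wells; lower values mean less growth of the strain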
Conditions: growth OD
[1] = S. cerevisiae deletion strains, locus YBR021W, strain FUR4, hits give low values
[2] = S. cerevisiae deletion strains, locus YBR229C, strain ROT2, hits give low values
[3] = S. cerevisiae deletion strains, locus YCL029C, strain bik1, hits give low values
[4] = S. cerevisiae deletion strains, locus YDL035C, strain GPR1, hits give low values
[5] = S. cerevisiae deletion strains, locus YDL074C, strain BRE1, hits give low values
[6] = S. cerevisiae deletion strains, locus YDL101C, strain DUN1, hits give low values
[7] = S. cerevisiae deletion strains, locus YDL134C, strain PPH21, hits give low values
[8] = S. cerevisiae deletion strains, locus YDL185W, strain tfp1, hits give low values
[9] = S. cerevisiae deletion strains, locus YDL192W, strain arf1, hits give low values
[10] = S. cerevisiae deletion strains, locus YDR101C, strain arx1, hits give low values
[11] = S. cerevisiae deletion strains, locus YDR162C, strain NBP2, hits give low values
[12] = S. cerevisiae deletion strains, locus YDR318W, strain mcm21, hits give low values
[13] = S. cerevisiae deletion strains, locus YDR388W, hits give low values
[14] = S. cerevisiae deletion strains, locus YDR502C, strain sam2, hits give low values
[15] = S. cerevisiae deletion strains, locus YEL061C, strain CIN8, hits give low values
[16] = S. cerevisiae deletion strains, locus YER110C, hits give low values
[17] = S. cerevisiae deletion strains, locus YER155C, strain BEM2, hits give low values
[18] = S. cerevisiae deletion strains, locus YER167W, strain BCK2, hits give low values
[19] = S. cerevisiae deletion strains, locus YGL078C, strain dbp3, hits give low values
[20] = S. cerevisiae deletion strains, locus YGL086W, strain mad1, hits give low values
[21] = S. cerevisiae deletion strains, locus YGL248W, strain PDE1, hits give low values
[22] = S. cerevisiae deletion strains, locus YGR078C, strain PAC10, hits give low values
[23] = S. cerevisiae deletion strains, locus YGR135W, strain pre9, hits give low values
[24] = S. cerevisiae deletion strains, locus YGR252W, strain gcn5, hits give low values
[25] = S. cerevisiae deletion strains, locus YHR030C, strain SLT2, hits give low values
[26] = S. cerevisiae deletion strains, locus YHR079C, strain IRE1 (second series), hits give low values
[27] = S. cerevisiae deletion strains, locus YHR094C, strain hxt1, hits give low values
[28] = S. cerevisiae deletion strains, locus YHR129C, strain ARP1, hits give low values
[29] = S. cerevisiae deletion strains, locus YHR200W, strain rpn10, hits give low values
[30] = S. cerevisiae deletion strains, locus YIL066C, strain RNR3, hits give low values
[31] = S. cerevisiae deletion strains, locus YIL073C, strain SPO22, hits give low values
[32] = S. cerevisiae deletion strains, locus YIL125W, strain kgd1, hits give low values
[33] = S. cerevisiae deletion strains, locus YIR030C, strain dcg1, hits give low values
[34] = S. cerevisiae deletion strains, locus YJL095W, strain BCK1, hits give low values
[35] = S. cerevisiae deletion strains, locus YJL134W, strain LCB3, hits give low values
[36] = S. cerevisiae deletion strains, locus YJL168C, strain set2, hits give low values
[37] = S. cerevisiae deletion strains, locus YJL187C, strain SWE1 (second series), hits give low values
[38] = S. cerevisiae deletion strains, locus YKL009W, strain mrt4, hits give low values
[39] = S. cerevisiae deletion strains, locus YKL068W, hits give low values
[40] = S. cerevisiae deletion strains, locus YKL085W, strain MDH1 (second series), hits give low values
[41] = S. cerevisiae deletion strains, locus YKL085W, strain MDH1, hits give low values
[42] = S. cerevisiae deletion strains, locus YKR001C, strain vps1, hits give low values
[43] = S. cerevisiae deletion strains, locus YLR039C, strain RIC1, hits give low values
[44] = S. cerevisiae deletion strains, locus YLR058C, strain SHM2, hits give low values
[45] = S. cerevisiae deletion strains, locus YLR102C, strain apc9, hits give low values
[46] = S. cerevisiae deletion strains, locus YLR262C, strain YPT6, hits give low values
[47] = S. cerevisiae deletion strains, locus YLR268W, strain sec22, hits give low values
[48] = S. cerevisiae deletion strains, locus YLR371W, strain rom2, hits give low values
[49] = S. cerevisiae deletion strains, locus YLR418C, strain cdc73, hits give low values
[50] = S. cerevisiae deletion strains, locus YML016C, strain PPZ1, hits give low values
[51] = S. cerevisiae deletion strains, locus YML032C, strain rad52, hits give low values
[52] = S. cerevisiae deletion strains, locus YML124C, strain tub3, hits give low values
[53] = S. cerevisiae deletion strains, locus YMR078C, strain ctf18, hits give low values
[54] = S. cerevisiae deletion strains, locus YMR223W, strain ubp8, hits give low values
[55] = S. cerevisiae deletion strains, locus YMR263W, strain SAP30, hits give low values
[56] = S. cerevisiae deletion strains, locus YMR307W, strain GAS1, hits give low values
[57] = S. cerevisiae deletion strains, locus YNL067W, strain RPL9B, hits give low values
[58] = S. cerevisiae deletion strains, locus YNL233W, strain BNI4, hits give low values
[59] = S. cerevisiae deletion strains, locus YNL250W, strain rad50, hits give low values
[60] = S. cerevisiae deletion strains, locus YNL271C, strain bni1, hits give low values
[61] = S. cerevisiae deletion strains, locus YNL298W, strain CLA4, hits give low values
[62] = S. cerevisiae deletion strains, locus YNL307C, strain MCK1, hits give low values
[63] = S. cerevisiae deletion strains, locus YNL322C, strain KRE1, hits give low values
[64] = S. cerevisiae deletion strains, locus YNR052C, strain pop2, hits give low values
[65] = S. cerevisiae deletion strains, locus YOL012C, strain htz1
[66] = S. cerevisiae deletion strains, locus YOL147C, strain pex11, hits give low values
[67] = S. cerevisiae deletion strains, locus YOR061W, strain CKA2, hits give low values
[68] = S. cerevisiae deletion strains, locus YOR069W, strain VPS5, hits give low values
[69] = S. cerevisiae deletion strains, locus YOR136W, strain idh2, hits give low values
[70] = S. cerevisiae deletion strains, locus YOR144C, strain elg1, hits give low values
[71] = S. cerevisiae deletion strains, locus YOR184W, strain ser1, hits give low values
[72] = S. cerevisiae deletion strains, locus YOR316C, strain cot1, hits give low values
[73] = S. cerevisiae deletion strains, locus YPL055C, strain LGE1, hits give low values
[74] = S. cerevisiae deletion strains, locus YPL241C, strain CIN2, hits give low values
[75] = S. cerevisiae deletion strains, locus YPR119W, strain clb2, hits give low values
[76] = S. cerevisiae deletion strains, locus YPR141C, strain kar3, hits give low values
[77] = S. cerevisiae deletion strains, locus YPR163C, strain tif3, hits give low values
[78] = S. cerevisiae deletion strains, locus YPR167C, strain met16, hits give low values
[79] = S. cerevisiae deletion strains, strain wtn01, hits give low values
[80] = S. cerevisiae strains, strain wild type, hits give low values
[81] = S. cerevisiae deletion strains, locus YJR043C, strain POL32, hits give low values
[82] = S. cerevisiae deletion strains, locus YNL153C, strain GIM3, hits give low values
[83] = S. cerevisiae deletion strains, locus YAL013W, strain DEP1, hits give low values
[84] = S. cerevisiae deletion strains, locus YDR150W, strain NUM1, hits give low values
[85] = S. cerevisiae deletion strains, locus YHR087W, strain rtc3, hits give low values
[86] = S. cerevisiae deletion strains, locus YJR075W, strain HOC1, hits give low values
[87] = S. cerevisiae deletion strains, locus YKL190W, strain CNB1, hits give low values
[88] = S. cerevisiae deletion strains, locus YLR058C, strain SHM2 (second series), hits give low values
[89] = S. cerevisiae deletion strains, locus YLR085C, strain ARP6, hits give low values
[90] = S. cerevisiae deletion strains, locus YML094W, strain GIM5, hits give low values
[91] = S. cerevisiae deletion strains, locus YMR219W, strain ESC1, hits give low values
[92] = S. cerevisiae deletion strains, locus YNL298W, strain CLA4 (second series), hits give low values
[93] = S. cerevisiae deletion strains, locus YNR030W, strain Alg12, hits give low values
[94] = S. cerevisiae deletion strains, locus YOL006C, strain TOP1, hits give low values
[95] = S. cerevisiae deletion strains, locus YPR135W, strain CTF4, hits give low values

Measured: normalized growth

CC1(C)C(O)CC(O)C2(C)C1CC(O)C1(C)C2CCC2(C)C(c3ccoc3)CC3OC321 (stereo unspecified)
inactive: [1] 0.936 | [2] 1.01 | [3] 1 | [4] 0.969 | [5] 0.973 | [6] 1 | [7] 0.992 | [8] 1.02 | [9] 1 | [10] 0.987 | [11] 0.998 | [12] 1 | [13] 1.01 | [14] 0.998 | [15] 0.997 | [16] 1.02 | [17] 0.996 | [18] 1 | [19] 1.01 | [20] 0.99 | [21] 1 | [22] 0.991 | [23] 0.997 | [24] 0.981 | [25] 1.01 | [26] 1.02 | [27] 1.01 | [28] 0.998 | [29] 1 | [30] 0.99 | [31] 1.04 | [32] 1.01 | [33] 1.02 | [34] 0.978 | [35] 0.998 | [36] 1.01 | [37] 0.996 | [38] 0.982 | [39] 1.01 | [40] 0.996 | [41] 0.996 | [42] 0.99 | [43] 1.03 | [44] 0.998 | [45] 1 | [46] 1.01 | [47] 0.993 | [48] 0.994 | [49] 0.983 | [50] 1 | [51] 1.01 | [52] 1.01 | [53] 1.02 | [54] 0.989 | [55] 1.01 | [56] 0.991 | [57] 1 | S. cerevisiae deletion strains, locus YNL128W, strain TEP1, hits give low values 0.998 | [58] 0.978 | [59] 1.01 | [60] 1.01 | [61] 1.01 | [62] 1.03 | [63] 0.996 | [64] 1 | [65] 1.12 | [66] 1 | [67] 1 | [68] 1 | [69] 0.998 | [70] 1.02 | [71] 0.976 | [72] 1.01 | [73] 0.988 | [74] 0.997 | [75] 1.01 | [76] 1.02 | [77] 1.01 | [78] 1.01 | [79] 0.986 | [80] 0.972

CC(=O)OC1CC(OC(C)=O)C2(C)C(CC(OC(C)=O)C3(C)C2CCC2(C)C(c4ccoc4)CC4OC423)C1(C)C (stereo unspecified)
inactive: [1] 0.998 | [2] 1 | [3] 1 | [4] 1.01 | [5] 1.02 | [6] 1.03 | [8] 1.01 | [9] 1.01 | [10] 0.998 | [11] 1.01 | [12] 1 | [13] 1.01 | [14] 1.02 | [16] 1.01 | [17] 1 | [18] 1.01 | [19] 1.02 | [20] 0.997 | [21] 1.01 | [23] 1.04 | S. cerevisiae deletion strains, locus YGR229C, strain SMI1, hits give low values 1.02 | [24] 0.998 | [26] 1.01 | [27] 1.01 | [28] 1.02 | [29] 1.01 | [30] 1.01 | [31] 1.05 | [32] 1.01 | [33] 1 | [34] 1.04 | [35] 1.01 | [36] 1.01 | [37] 1.02 | [81] 0.981 | [38] 0.984 | [39] 1 | [40] 1.01 | [41] 1.01 | [42] 1 | [43] 1.01 | [44] 1.01 | [45] 1.01 | [46] 0.927 | [47] 0.994 | S. cerevisiae deletion strains, locus YLR330W, strain CHS5, hits give low values 1.02 | S. cerevisiae deletion strains, locus YLR342W, strain FKS1 (second series), hits give low values 1 | [48] 1.02 | [49] 1.02 | [50] 1.01 | [51] 1.01 | [52] 1 | [53] 1.01 | [54] 1.01 | [55] 1.02 | [56] 1.01 | [57] 1.03 | [82] 1.03 | [58] 0.986 | [59] 1.01 | [60] 0.998 | [61] 1.02 | [62] 1.02 | [64] 1.01 | [65] 0.881 | [66] 0.996 | [67] 1 | [68] 1.01 | [69] 1 | [70] 0.999 | [71] 0.982 | [72] 1.01 | [74] 1.01 | [75] 1 | [76] 1.02 | [77] 1.01 | [78] 1.01 | [79] 0.997

Nc1ccccc1SCC(=O)Nc1c(F)cccc1F
inactive: [83] 0.982 | [2] 0.998 | [6] 0.979 | [7] 1.04 | [84] 0.977 | [15] 1.03 | [22] 1 | [25] 0.938 | [85] 1.05 | S. cerevisiae deletion strains, locus YJL187C, strain SWE1, hits give low values 1.03 | [81] 0.975 | [86] 1.01 | [87] 1.01 | [88] 1.02 | [89] 0.985 | [90] 0.955 | [91] 0.998 | [55] 1.01 | [82] 1.01 | [92] 1.03 | [63] 1 | [93] 1 | [94] 0.903 | [73] 0.994 | [74] 0.977 | [95] 1.02 | [80] 1.01
active: [43] 0.672 | [46] 0.595

O=C(Nc1ccccc1F)C(Cl)Cl
inactive: [83] 0.999 | [2] 0.989 | S. cerevisiae deletion strains, locus YCL061C, strain MRC1, hits give low values 1 | [6] 0.994 | [7] 0.967 | [84] 1.01 | [15] 1.01 | [22] 0.975 | [25] 1.07 | [85] 0.981 | [81] 0.997 | [86] 0.971 | [87] 0.981 | [43] 1.16 | [88] 0.987 | [89] 0.991 | [46] 1.14 | [90] 0.992 | [91] 0.991 | [55] 0.995 | [82] 1.02 | [92] 0.984 | [63] 0.987 | [93] 0.976 | [94] 1.02 | [73] 0.962 | [74] 0.977 | [95] 0.99
